The text below walks through data of PubChem BioAssay (Tox21).

Assay [1] is described as follows: A CellTox Green Cytotoxicity Assay to monitor cytotoxicity in HepG2 cells - 16 hour (AID 1224876). Note: nearly all actives have a fitted effect of over 45% in size. Put shortly:
(§1)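 Nonlytic assay: viable cells exclude the dye, so fluorescence scales with cell death. HepG2 at 600 cells/well, compounds added after 5 h, signal read across 40 h.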

Assay [2] in a line: qHTS RealTime-Glo MT Cell Viability Assay in HepG2 cells - 32 hour (AID 1224877). Note: nearly all actives have a fitted effect of over 55% in size. In short, it runs like this: (§2)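 Viability was tracked continuously by NanoLuc luminescence from prosubstrate reduced by living HepG2 cells, at successive time points over 40 h of compound exposure. Cells with reagent were preincubated 5 h at 37 °C before compound addition.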
For orientation: In qHTS, concentration-response curves come from the screen itself.

Assay [3] in a line: A CellTox Green Cytotoxicity Assay to monitor cytotoxicity in HepG2 cells - 24 hour (AID 1224878). Note: nearly all actives have a fitted effect of over 45% in size. Put shortly:
as §1

Assay [4] can be described thus: A CellTox Green Cytotoxicity Assay to monitor cytotoxicity in HepG2 cells - 40 hour (AID 1224879). Note: nearly all actives have a fitted effect of over 40% in size. Put shortly:
as §1

The nature of assay [5]: qHTS RealTime-Glo MT Cell Viability Assay in HEK293 cells - 0 hour (AID 1224880). Note: top concentration of the series differs between compounds; nearly all actives have a fitted effect of over 45% in size. Put shortly: (§3)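 Tox21 screen in HEK293 using RealTime-Glo MT chemistry, with cells and reagent co-dispensed. Luminescence proportional to viable cell number was captured at intervals during 40 h compound exposure at 37 C.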
The nature of assay [6]: A CellTox Green Cytotoxicity Assay to monitor cytotoxicity in HEK293 cells - 32 hour (AID 1224881). Note: nearly all actives have a fitted effect of over 40% in size. In short, it runs like this: (§4)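 Seeding of HEK293 cells together with cytotoxicity dye preceded a 5 h incubation at 37 C/5% CO2. Test compounds in DMSO were then added and fluorescence monitored across 40 h.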
A short description of assay [7]: A CellTox Green Cytotoxicity Assay to monitor cytotoxicity in HepG2 cells - 0 hour (AID 1224882). Note: nearly all actives have a fitted effect of over 35% in size. In short, it runs like this:
as §1

Assay [8] is described as follows: A CellTox Green Cytotoxicity Assay to monitor cytotoxicity in HepG2 cells - 32 hour (AID 1224883). Note: nearly all actives have a fitted effect of over 50% in size. In short, it runs like this: as §1
The nature of assay [9]: A CellTox Green Cytotoxicity Assay to monitor cytotoxicity in HEK293 cells - 8 hour (AID 1224884). Note: nearly all actives have a fitted effect of over 35% in size. Put shortly: as §4
A short description of assay [10]: qHTS RealTime-Glo MT Cell Viability Assay in HepG2 cells - 16 hour (AID 1224885). Note: nearly all actives have a fitted effect of over 50% in size. Put shortly:
as §2

Assay [11] can be described thus: qHTS RealTime-Glo MT Cell Viability Assay in HEK293 cells - 24 hour (AID 1224886). For activity change, negative = cytotoxicity: top concentration of the series differs between compounds. Note: nearly all actives have a fitted effect of over 50% in size. Note: potency is the fitted concentration of half-maximal effect. In short, it runs like this:
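Viability tracked continuously by luminescence as live cells reduce a prosubstrate for NanoLuc; HEK293 cells preincubated 5 h, compound-treated at 37 C, and read at 0, 8, 16, 24, 32 and 40 h.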

A short description of assay [12]: qHTS RealTime-Glo MT Cell Viability Assay in HEK293 cells - 8 hour (AID 1224887). Note: top concentration of the series differs between compounds; nearly all actives have a fitted effect of over 50% in size. In short, it runs like this:
as §3

Assay [13] can be described thus: A CellTox Green Cytotoxicity Assay to monitor cytotoxicity in HEK293 cells - 16 hour (AID 1224888). Note: nearly all actives have a fitted effect of over 35% in size. Put shortly:
as §4

Assay [14] can be described thus: qHTS RealTime-Glo MT Cell Viability Assay in HepG2 cells - 0 hour (AID 1224889). Note: nearly all actives have a fitted effect of over 50% in size. In short, it runs like this:
as §2

A short description of assay [15]: A CellTox Green Cytotoxicity Assay to monitor cytotoxicity in HepG2 cells - 8 hour (AID 1224890). Note: nearly all actives have a fitted effect of over 45% in size. In short, it runs like this:
as §1

Assay [16] can be described thus: qHTS assay to identify small molecule antagonists of the estrogen receptor alpha (ER-alpha) signaling pathway using the BG1 cell line in the presence of 0.1 nM 17-beta-estradiol - cell viability counter screen (AID 1259241). Note: nearly all actives have a fitted effect of over 40% in size. Put shortly:
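VM7Luc4E2 cells (endogenous full-length ER-alpha, 4xERE-luciferase), cultured 5 days in charcoal-stripped serum, exposed to compounds with 0.1 nM 17beta-estradiol (final) for 22 hr at 37C. Viability read in same wells as live-cell protease fluorescence after 30 min.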

A short description of assay [17]: qHTS assay to identify small molecule antagonists of the androgen receptor (AR) signaling pathway using the MDA cell line in the presence of 0.5 nM R1881 - cell viability counter screen (AID 1259242). Note: nearly all actives have a fitted effect of over 45% in size. Put shortly:
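R1881 at 0.5 nM final stimulated MDA-kb2 cells during 16 hr compound treatment at 37C. Cytotoxicity read: CellTiter-Fluor fluorescence after 30 min.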

Assay [18] concerns the target Androgen receptor (Homo sapiens) (UniProt P10275). The assay is described as follows: qHTS assay to identify small molecule antagonists of the androgen receptor (AR) signaling pathway using the MDA cell line in the presence of 0.5 nM R1881 (AID 1259243). Note: nearly all actives have a fitted effect of over 50% in size. In short, it runs like this: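 We exposed MDA-kb2 cells to compounds under 0.5 nM R1881 stimulation for 16 hr at 37C and quantified MMTV-driven luciferase by luminescence.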

The target in assay [19] is Estrogen receptor (Homo sapiens) (UniProt P03372). The assay is described as follows: qHTS assay to identify small molecule antagonists of the estrogen receptor alpha (ER-alpha) signaling pathway using the BG1 cell line in the presence of 0.1 nM 17-beta-estradiol (AID 1259244). Note: nearly all actives have a fitted effect of over 50% in size. In short, it runs like this:
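VM7Luc4E2; 4xERE-luciferase; 0.1 nM E2 final; 22 h co-incubation, 37C; ONE-Glo luminescence after 30 min at room temperature.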

Assay [20] in a line: qHTS assay to identify small molecule phospholipidosis (PLD) inducers (AID 1259344; active = well fitted curve in the direction sought with a large enough effect; an effect the other way counts as inactive or inconclusive). Put shortly:
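Quantitative HTS in HepG2: compound plus LipidTOX Red dye for 24 h, paraformaldehyde fixation with Hoechst 33342, widefield high-content imaging; amiodarone as positive and DMSO as negative control.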

Unmarked numbers belong to inactive results. Records with an inconclusive call do not appear. Calls of active or inactive are those of the source. Unless noted, calls come from the whole dose curve; as a rule, active = well fitted curve in the direction sought with a large enough effect in the repeat runs; inconclusive = weak or mixed curves; inactive = no such curve, though single readings can be large; an effect the other way counts as inactive or inconclusive.
% is set by controls: 0 for no effect and ±100 for the full control effect.

Androgen receptor (Homo sapiens), sequence (P10275 whole entry, looked up): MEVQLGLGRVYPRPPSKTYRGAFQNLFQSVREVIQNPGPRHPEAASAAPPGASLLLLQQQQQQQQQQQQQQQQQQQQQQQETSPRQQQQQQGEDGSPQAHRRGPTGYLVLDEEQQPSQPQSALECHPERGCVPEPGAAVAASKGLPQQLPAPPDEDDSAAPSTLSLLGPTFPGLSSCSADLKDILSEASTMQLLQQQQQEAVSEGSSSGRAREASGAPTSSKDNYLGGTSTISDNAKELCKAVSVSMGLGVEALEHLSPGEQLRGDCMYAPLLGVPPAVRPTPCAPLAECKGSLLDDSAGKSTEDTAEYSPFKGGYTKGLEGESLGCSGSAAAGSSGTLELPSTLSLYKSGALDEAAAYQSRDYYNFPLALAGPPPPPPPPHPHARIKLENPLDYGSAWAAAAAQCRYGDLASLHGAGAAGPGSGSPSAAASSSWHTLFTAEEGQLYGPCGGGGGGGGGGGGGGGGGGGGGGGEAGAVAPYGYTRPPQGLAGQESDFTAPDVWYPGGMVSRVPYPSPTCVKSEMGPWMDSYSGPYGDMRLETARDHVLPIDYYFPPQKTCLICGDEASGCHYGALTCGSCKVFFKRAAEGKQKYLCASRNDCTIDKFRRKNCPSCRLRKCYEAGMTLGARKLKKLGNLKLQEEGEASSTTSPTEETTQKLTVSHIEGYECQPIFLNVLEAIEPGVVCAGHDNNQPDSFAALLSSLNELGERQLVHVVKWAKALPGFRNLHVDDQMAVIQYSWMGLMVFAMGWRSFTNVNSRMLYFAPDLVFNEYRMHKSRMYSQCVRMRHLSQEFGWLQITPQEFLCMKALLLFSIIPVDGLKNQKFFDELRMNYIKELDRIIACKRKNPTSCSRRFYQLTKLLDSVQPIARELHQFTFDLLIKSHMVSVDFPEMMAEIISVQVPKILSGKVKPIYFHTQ
Estrogen receptor (Homo sapiens), sequence (P03372 whole entry, looked up): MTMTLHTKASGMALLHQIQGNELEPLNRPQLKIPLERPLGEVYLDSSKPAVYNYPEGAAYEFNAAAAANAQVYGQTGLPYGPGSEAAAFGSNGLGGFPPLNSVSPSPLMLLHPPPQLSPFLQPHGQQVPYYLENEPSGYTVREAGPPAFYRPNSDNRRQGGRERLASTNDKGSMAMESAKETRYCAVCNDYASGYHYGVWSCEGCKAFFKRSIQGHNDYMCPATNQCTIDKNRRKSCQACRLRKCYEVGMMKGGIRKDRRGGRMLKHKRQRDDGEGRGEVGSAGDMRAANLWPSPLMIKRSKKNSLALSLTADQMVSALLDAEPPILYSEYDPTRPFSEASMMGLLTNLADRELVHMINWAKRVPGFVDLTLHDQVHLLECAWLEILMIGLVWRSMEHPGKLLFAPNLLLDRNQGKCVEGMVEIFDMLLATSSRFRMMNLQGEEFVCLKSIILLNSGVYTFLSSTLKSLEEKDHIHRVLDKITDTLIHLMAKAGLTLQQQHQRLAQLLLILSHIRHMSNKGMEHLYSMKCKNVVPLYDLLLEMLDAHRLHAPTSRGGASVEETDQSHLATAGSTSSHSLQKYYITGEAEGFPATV

In the case of `CCCCCCCCCCCCCCCCI`, the cytotoxicity increase was -9.76% [at 15.8 µM] in assay [1]; -12.9% [at 15.8 µM] in assay [4]; -8.24% [at 15.8 µM] in assay [6]; -12.6% [at 15.8 µM] in [8]; -6.52% [at 15.8 µM] in [9]; -10.7% [at 15.8 µM] in assay [15]. In addition, the figures for the activity change, negative = cytotoxic in assay [2] and in [10] were 7.46% [at 15.8 µM] and -8.4% [at 15.8 µM], respectively. Besides, the figures for the cytotoxicity in assay [3] and in assay [7] were -11% [at 15.8 µM] and -4.1% [at 15.8 µM], respectively. Besides, the activity change, negative = cytotoxicity in [5] was -2.88% [at 15.8 µM]; in assay [11], -7.78% [at 15.8 µM]; in assay [12], -0.789% [at 15.8 µM]; in [14], -19.8% [at 15.8 µM]; in assay [16] it was 7.96% [at 19 µM]. Besides, in assay [13], the activity change is -4.25% [at 15.8 µM, active compounds read high]. The viability change, negative = cytotoxic in assay [17] is 2.57% [at 19 µM]. Moreover, the outcome in assay [18] was inactive.

Take `O=CN1CCOCC1`: the Potency entry in assay [1], in assay [3], in [4], in [6], in assay [7] and in [8] was “inactive” in each case. Besides, the Potency entry in assay [9], in assay [11], in [12], in assay [13], in assay [14] and in [15] was “inactive” each time. The Potency result in [16], in assay [17] and in assay [19] was “inactive” throughout. The compound was classed as inactive in assay [2], in [5], in assay [10] and in [18].

Turning to `CCCCCCCCCCCCC`, the Potency result in assay [1], in [3], in assay [4], in assay [6], in assay [7] and in assay [8] was “inactive” each time. Also, the Potency result in [9], in assay [11], in assay [12], in [13], in assay [14] and in assay [15] was “inactive” in each case. The Potency entry in assay [16] and in assay [17] was “inactive” each time. Besides, the compound was called inactive in assay [2], in assay [5] and in assay [10].

As to `CCN(CCC#N)c1ccccc1`, the Potency entry in [1], in assay [3], in [4], in assay [6], in assay [7] and in [8] was “inactive” in each case. In addition, the Potency result in assay [9], in assay [11], in assay [12], in assay [13], in [14] and in [15] was “inactive” in each case. The Potency entry in assay [16] and in assay [17] was “inactive” throughout. Also, the compound was classed as inactive in assay [2], in assay [5] and in assay [10].

As to `O=c1[nH]c(=O)c2ccccc2o1`, the Potency result in assay [1], in assay [3], in assay [4], in assay [6], in [7] and in [8] was “inactive” in each case. In addition, the Potency result in assay [9], in assay [11], in assay [12], in assay [13], in assay [14] and in assay [15] was “inactive” in each case. The Potency entry in assay [16] and in assay [17] was “inactive” throughout. Besides, the compound was classed as inactive in assay [2], in [5], in [10], in [18] and in assay [20].

On to `C[C@H](CCC(=O)NCC(=O)O)[C@H]1CC[C@H]2[C@@H]3[C@H](O)C[C@@H]4C[C@H](O)CC[C@]4(C)[C@H]3C[C@H](O)[C@]12C`, for which the Potency result in assay [1], in [3], in assay [4], in [6], in [7] and in [8] was “inactive” each time. In addition, the Potency result in assay [9], in [12], in assay [13], in [14], in assay [15] and in assay [16] was “inactive” in each case. In assay [17], the Potency result was “inactive”. The compound was called inactive in assay [2], in assay [5] and in assay [10]. The Potency in [11] is 13.4 µM (active).

As for `CCCCC/C=C/CC(=O)OC`, the Potency entry in [1], in assay [3], in assay [4], in assay [6], in assay [7] and in [8] was “inactive” throughout. For the same compound, the Potency result in assay [9], in assay [11], in assay [12], in [13], in assay [14] and in [15] was “inactive” throughout. In addition, the Potency result in [16] and in [17] was “inactive” in each case. Also, the call in assay [2], in assay [5] and in assay [10] was inactive.
